Source: PubChem
Insulin prom inh = TRM-6 insulin promoter activity inhibition | TRM-6 cells (human fetal islet line), insulin promoter-eGFP reporter, imaging; reporter expression induced with tamoxifen | inhibition, % at 2 µM | 0.9% of 130,000 active | AID 1273;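 active = inhibition above the mean plus 3 SD, with well images judged a real hit on visual review, cut at about 60% in these data, passing the limit was not always enough; inconclusive = inhibition over the cutoff but images rejected on review; inactive = inhibition not above the cutoff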
Insulin prom up = MIN6 insulin promoter up-regulation | z-score at 5 µM | AID 1625 | MIN6 insulin promoter-GFP reporter, high-content imaging; stronger effect = higher value | 0.3% of 190,000 active;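 active = z-score above 3 at 5 µM with at least 500 cells counted in the well; inconclusive = wells under 500 cells, flagged as cytotoxic or low count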
Lmaj promast = Leishmania major promastigote growth inhibition | Leishmania major promastigotes, resazurin fluorescence viability | inhibition, % at 10 µM | 9% of 200,000 active | AID 1063; in the data active = inhibition above about 50%;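 note: promastigotes grown with compound for 44 hours at 28 °C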
Autophagy HCS = modulators of autophagy. MEF GFP-LC3 puncta imaging; test concentration mostly 10 µM. calls only at 10 µM (by protocol). 0.98% of 190,000 active. AID 463193;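 active = percentage of spot-positive cells more than 3 SD above its plate mean, without a fluorescence outlier flag or 80% toxicity; inconclusive = no clear call, values can overlap the other calls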;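 note: spot-positive cell cutoff set from DMSO-treated cells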
HCT116 PTEN-null = suppresses growth of cells with PTEN deletion; AID 827; 1.2% of 140,000 active; viability, % at 10 µM; HCT116 PTEN-null viability, CellTiter-Glo, 60 h; stronger effect = lower value;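 active = viability at or below a set limit, 4 SD under the median of all tested compounds, cut at about 3.7% in these data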;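 note: PTEN knockout HCT116 line with beta catenin targeted HCT116 as companion control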
bCat KO growth = beta-catenin-lacking colon tumor cell growth suppression | HCT116 beta-catenin knockout viability, CellTiter-Glo, 60 h; stronger effect = lower value | viability, % at 10 µM | 1.5% of 140,000 active | AID 818;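 active = viability at or under a set limit, the compound median less 4 SD, cut at about 6% in these data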;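 note: 0% = Hyamine 1622 control at 20 µM and 100% = untreated cell control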
Lmaj promast 1uM = inhibitors of Leishmania major promastigote growth, repeat at 1 uM. shares compounds with Lmaj promast. L. major promastigote growth, resazurin fluorescence, 48 h. inhibition, % at 1 µM. 13% of 1,100 active;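 active = inhibition above about 50% in both repeat tests, limit read from the data; inconclusive = one repeat under the set limit, the other over it; inactive = both repeats under the set limit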
* hit, by the source's call; i = inactive; ? = inconclusive; . = not tested or not shown. This is a sample that favours compounds with a hit; in the whole collection about 9.6% have one here.

SMILES	Insulin prom inh	Insulin prom up	Lmaj promast	Autophagy HCS	HCT116 PTEN-null	bCat KO growth	Lmaj promast 1uM
c1ccc(-c2csc(=Nc3cccnc3)n2CC2CCCO2)cc1 (configuration not stated)	0	0.1	6	i	87	80	.
CCOC(=O)C1(CCOc2ccccc2)CCN(Cc2cnc(C)[nH]2)CC1	.	-0.39	6	i	.	.	.
COCCOCC(O)CN1CCN(c2ccccc2)CC1 (configuration not stated)	.	0.58	0	i	85	88	.
CCOC(=O)c1ccc(NCc2ccc3c(c2)OCO3)cc1	-6	-0.56	13	i	99	94	.
CC[n+]1c(/C=C/C=C/N(C(C)=O)c2ccccc2)sc2cc(OC)ccc21	-270	.	88*	?	4	6.0*	29
Cc1ccc(N/N=C(\C#N)C(=N)N2CCCCCC2)cc1	-25	-0.27	61*	i	.	.	-1
COc1ccc(C2NCCn3cccc32)cc1 (configuration not stated)	-129	.	96*	i	95	93	-20
CC(=O)c1c(-c2ccc(C)cc2)nc2c3ccccc3ccn12	.	0.03	59*	i	.	.	43
